Measured values from PubChem BioAssay (NCI).
Compounds without any hit were thinned out: in the full panel of roughly 83,000, 20% have a hit.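 Results are percent growth after 48 hours of single-concentration exposure. 100 means growth as in untreated cells, lower positive values show inhibition; negative values down to -100 show cell death.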 Values without a mark were called inactive. Active and inactive are the calls of the source. Rule for the calls: active = growth percent below 10; inactive = the rest.

What was measured:
Test in all cases: NCI-60 one-dose screen, 48 h (100 = growth as untreated, 0 = no growth, -100 = all killed)
[1] = system: DU-145 prostate; details: 10 µM unless noted
[2] = system: K-562 leukemia; details: 10 µM unless noted
[3] = system: MALME-3M melanoma; details: 10 µM unless noted
[4] = system: MDA-MB-231 breast; details: 10 µM unless noted
[5] = system: RXF 393 renal; details: 10 µM unless noted
[6] = system: SF-268 CNS; details: 10 µM unless noted
[7] = system: SF-295 CNS; details: 10 µM unless noted
[8] = system: SF-539 CNS; details: 10 µM unless noted
[9] = system: UACC-257 melanoma; details: 10 µM unless noted
[10] = system: HCT-15 colon; details: 10 µM unless noted
[11] = system: HT29 colon; details: 10 µM unless noted
[12] = system: SNB-75 CNS; details: 10 µM unless noted
[13] = system: U251 CNS; details: 10 µM unless noted
[14] = system: PC-3 prostate; details: 10 µM unless noted
[15] = system: SK-MEL-5 melanoma; details: 10 µM unless noted
[16] = system: UACC-62 melanoma; details: 10 µM unless noted
[17] = system: LOX IMVI melanoma; details: 10 µM
[18] = system: SK-MEL-28 melanoma; details: 10 µM unless noted
[19] = system: M14 melanoma; details: 10 µM unless noted
[20] = system: SNB-19 CNS; details: 10 µM unless noted

| Compound | growth [1] [%] | growth [2] | growth [3] [%] | growth [4] [%] | growth [5] [%] | growth [6] [%] | growth [7] | growth [8] [%] | growth [9] [%] | growth [10] [%] | growth [11] | growth [12] | growth [13] [%] | growth [14] [%] | growth [15] [%] | growth [16] [%] | growth [17] [%] | growth [18] [%] | growth [19] [%] | growth [20] [%] |
| --- | --- | --- | --- | --- | --- | --- | --- | --- | --- | --- | --- | --- | --- | --- | --- | --- | --- | --- | --- | --- |
| C#CC(O)c1ccccc1 (stereo unspecified) | 110 | 99.3% | 99.7 | 101 | 112 | 112 | 110% | 99.7 | 102 | 103 | 105% | 103% | 97.2 | 97.3 | 97.8 | 103 | 103 | 109 | – | – |
| CCc1ccccc1C(=O)N(CC)CC | 104 | 106% | 102 | 100 | – | 97.5 | 97.6% | 94.9 | 103 | 103 | 106% | 90.6% | 103 | 102 | 104 | 99.5 | 99.2 | 102 | 103 | 105 |
| CC(CO)(CO)C(=O)O | 105 | 101% | 90.4 | 108 | 99.5 | 104 | – | 97.9 | 98.4 | 100 | 102% | 97.4% | 102 | 94.9 | 97.3 | 103 | 97.9 | 110 | – | 105 |
| COc1ccc2c(c1)Nc1ccccc1S2 | 116 | 102% | 105 | 109 | 115 | – | 108% | 103 | 115 | 104 | 104% | 108% | 97.2 | 97.9 | 101 | 96.2 | 113 | 114 | 101 | 110 |
| Nc1nc2nnc(-c3ccccc3)c(-c3ccccc3)n2n1 | 98.8 | 96.3% | 125 | 88.7 | – | 103 | 71% | 80.9 | 103 | 94.7 | 97.4% | 91.4% | 111 | 86.5 | 86.5 | 87.8 | 87.6 | 86.3 | 127 | 80 |
| Clc1ncnc2nc[nH]c12 | 91 | 90.1% | 106 | 99 | – | 95.8 | 107% | 86.4 | 103 | 96.4 | 107% | 82.9% | 103 | 96.4 | 98.9 | 91.1 | 95.1 | 99.8 | 97.5 | 96.4 |
| NS(=O)(=O)c1cc(=O)[nH]c(=O)[nH]1 | 114 | 131% | 90.7 | 115 | – | 110 | 109% | 111 | 113 | 111 | 108% | 93.1% | 98 | 120 | 107 | – | 93.4 | 110 | 102 | 106 |
| O=C1NC(=O)C(c2ccccc2)O1 (stereo unspecified) | 119 | 92.6% | 100 | 122 | 121 | 115 | – | 96.4 | 98.8 | 107 | 105% | 93.2% | 101 | – | 104 | 105 | 97.4 | 109 | 100 | 109 |
| CNc1ccccc1C(=O)N/N=C/C=C/c1ccccc1 | 14.9 | 8.9% (active) | 31.5 | 49.3 | – | 34.9 | -0.27% (active) | 21.7 | 39.1 | 33.8 | 3.82% (active) | -15.6% (active) | – | 18.7 | 18.2 | 49.3 | 14.7 | 39.3 | 17.1 | 53.9 |
